Screens from PubChem BioAssay.
A selection: hits, their analogues and other compounds. The true share with any hit is near 4.6%.
IL1B NFkB pot: enhancers of NFkB p65 translocation in HUVEC – imaging, IL-1B stimulus, high-content imaging, primary screen; activation, % at 2 µM; AID 819, 2007; HUVEC IL-1B NFkB p65 nuclear translocation imaging; 94,000 tested, 0.3% active;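 active means activation above 40%, about the mean plus 3 SD, also judged a hit on visual image review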;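 further: percent activation is computed from the nuclear over cytoplasmic p65 intensity ratio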
sEH inhibitor: soluble epoxide hydrolase inhibitors, primary screen, biochemical, human sEH; Bifunctional epoxide hydrolase 2 (Homo sapiens), P34913; recombinant human sEH enzymatic activity assay; inhibition, % at 2 µM; 91,000 tested, 0.34% active; AID 707, 2007; in the data active means inhibition above about 80%
Target sequence (P34913 whole entry, looked up): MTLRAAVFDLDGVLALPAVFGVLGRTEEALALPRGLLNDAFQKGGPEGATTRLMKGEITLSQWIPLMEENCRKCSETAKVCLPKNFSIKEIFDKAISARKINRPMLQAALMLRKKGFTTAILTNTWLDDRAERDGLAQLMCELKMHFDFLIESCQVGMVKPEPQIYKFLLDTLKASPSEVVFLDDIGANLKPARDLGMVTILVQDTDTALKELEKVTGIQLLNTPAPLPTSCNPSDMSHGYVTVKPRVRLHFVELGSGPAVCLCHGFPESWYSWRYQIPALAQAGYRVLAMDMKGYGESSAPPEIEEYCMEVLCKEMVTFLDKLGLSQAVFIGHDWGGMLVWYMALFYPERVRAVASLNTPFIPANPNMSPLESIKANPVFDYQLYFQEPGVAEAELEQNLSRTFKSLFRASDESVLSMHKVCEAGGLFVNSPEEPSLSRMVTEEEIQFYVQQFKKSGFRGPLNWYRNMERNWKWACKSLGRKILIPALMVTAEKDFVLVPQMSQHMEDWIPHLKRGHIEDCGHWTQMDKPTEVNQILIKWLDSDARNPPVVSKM
Cav32 inh: Cav3.2 calcium influx blockers – cell-based, Fluo-4 calcium fluorescence, FDSS, MLSMR library, primary screen. Voltage-dependent T-type calcium channel subunit alpha-1H (Homo sapiens), O95180. Cav3.2-expressing cells; stronger effect = lower value. B-score at 10 µM. 100,000 tested, 4% active. AID 449739, 2010;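 active means single-dose well whose peak fluorescence ratio is a statistical outlier from its plate by either plate-standardised score or position-corrected B-score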
sEH act: soluble epoxide hydrolase activators, primary screen, biochemical, human sEH; 91,000 tested, 0.04% active; purified human sEH enzymatic activity, activator screen; AID 717, 2007; activation, % at 2 µM; in the data active means activation above about 37%
NFkB transloc inh: inhibitors of IL-1B driven NFkB p65 nuclear import, primary screen, imaging, HUVEC, IL-1B stimulus, high-content imaging | HUVEC IL-1B NFkB p65 nuclear translocation imaging | inhibition, % at 2 µM | 94,000 tested, 0.43% active;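 active means inhibition above about 30% together with a positive call from visual inspection of the well image, limit read from the data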;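 further: nuclear over cytoplasmic p65 intensity ratio measured by imaging; 0% = IL-1B stimulated DMSO wells and 100% = unstimulated DMSO wells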
HUVEC tox IL1B: cytotoxicity in IL-1B stimulated HUVEC, primary screen, cytotoxicity control for IL-1B NFkB translocation project, imaging, Hoechst nuclear count, IL-1B stimulus; HUVEC cell count loss; cell count reduction, % at 2 µM; 94,000 tested, 0.41% active; AID 845, 2007;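 active means cell count reduction more than 3 SD above the screen-wide mean, cut at about 70% in these data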;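 further: normalized per plate to untreated control cells as the no-loss baseline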
Active calls of the source: *.

What do the screens show for `Cc1ccc(CN=Cc2[nH]c3ccc(Br)c(Cl)c3c2O)cc1`?
IL1B NFkB pot: 13.9; sEH inhibitor: 6.7; Cav32 inh: -3.06*; sEH act: -5.8; NFkB transloc inh: -13.9; HUVEC tox IL1B: 4.3

Results for COc1ccc(-n2ccc(-c3nn(-c4cccc(C(F)(F)F)c4)ccc3=O)n2)cc1 ?
IL1B NFkB pot: 8.0; sEH inhibitor: -0.2; Cav32 inh: -4.39*; sEH act: 2.0; NFkB transloc inh: -8.0; HUVEC tox IL1B: -23.9

What do the screens show for `CCCCC(CC)C(=O)NCCCN1CCN(CCCNC(=O)C(CC)CCCC)CC1` (centres undefined)?
Cav32 inh: -7.29*

How did O=C(NCCCO)c1ccc2[nH]c3c(c2c1)CCCC3 do in these assays?
IL1B NFkB pot: 82.9*; sEH inhibitor: -0.9; Cav32 inh: -0.491; sEH act: -4.7; NFkB transloc inh: -82.9; HUVEC tox IL1B: -14.4

Results for O=C(Nc1cccc2cccnc12)c1cccnc1 ?
IL1B NFkB pot: 30.1; sEH inhibitor: 4.7; Cav32 inh: 0.31; sEH act: -3.5; NFkB transloc inh: -30.1; HUVEC tox IL1B: -4.1

What do the screens show for `O=C1c2ccccc2CN1CCNS(=O)(=O)c1ccc(Cl)cc1`?
IL1B NFkB pot: -98.4; sEH inhibitor: 8.2; Cav32 inh: 0.398; sEH act: -9.3; NFkB transloc inh: 98.4*; HUVEC tox IL1B: 92.0*

What do the screens show for `O=C(c1nnc(Cc2ccc(Cl)cc2)o1)N1CCc2ccccc2C1`?
Cav32 inh: -5.68*

What do the screens show for `N#Cc1cccc(C(c2nnnn2C2CCCC2)N2CCCCCC2)c1` (centres undefined)?
IL1B NFkB pot: 10.6; sEH inhibitor: -2.9; Cav32 inh: -4.24; sEH act: 1.3; NFkB transloc inh: -10.6; HUVEC tox IL1B: -0.6

How did Brc1ccc(-c2cnc3n2CCCC3)cc1 do in these assays?
IL1B NFkB pot: -14.2; sEH inhibitor: -5.4; sEH act: 4.9; NFkB transloc inh: 14.2; HUVEC tox IL1B: -7.3

Results for Cc1cc(=O)oc2ccc(OCC(=O)N(Cc3ccc(F)cc3)Cc3ccco3)cc12 ?
IL1B NFkB pot: 6.9; sEH inhibitor: 6.6; Cav32 inh: -5.08*; sEH act: -8.3; NFkB transloc inh: -6.9; HUVEC tox IL1B: -12.4

Results for CC(C)C(=O)N1CCN(c2nc(-c3ccccc3)c3c(c2C#N)CCCC3)CC1 ?
IL1B NFkB pot: -9.1; sEH inhibitor: -2.9; Cav32 inh: -5.27*; sEH act: 3.9; NFkB transloc inh: 9.1; HUVEC tox IL1B: -2.4

Results for O=C(O)CCS(=O)(=O)c1nc(-c2cccs2)cc(C(F)(F)F)n1 ?
IL1B NFkB pot: 4.6; sEH inhibitor: -9.1; Cav32 inh: 1.06; sEH act: 7.1; NFkB transloc inh: -4.6; HUVEC tox IL1B: -8.8

What do the screens show for `COc1cc(/C=C/C(=O)O)ccc1O`?
Cav32 inh: 0.597

How did Cn1cc(C(c2ccccn2)c2cn(C)c3ccccc23)c2ccccc21 do in these assays?
IL1B NFkB pot: -6.3; sEH inhibitor: -2.8; Cav32 inh: -6.56*; sEH act: 5.1; NFkB transloc inh: 6.3; HUVEC tox IL1B: 12.2

Results for CC(C)Cn1c(C(C)C)nc([N+](=O)[O-])c1S(=O)(=O)c1ccc(F)cc1 ?
IL1B NFkB pot: -8.7; sEH inhibitor: 4.0; Cav32 inh: -3.18; sEH act: -2.3; NFkB transloc inh: 8.7; HUVEC tox IL1B: -8.5

How did Cc1ccc(-c2nc3sc4c(c3c(=O)n2N)CCCC4)cc1 do in these assays?
IL1B NFkB pot: 18.3; sEH inhibitor: 4.4; Cav32 inh: -0.705; sEH act: -4.1; NFkB transloc inh: -18.3; HUVEC tox IL1B: 9.5

What do the screens show for `COc1ccc(N(Cc2ccccc2)C(=O)CSc2nnc(Cn3nnc4ccccc43)o2)cc1`?
IL1B NFkB pot: 4.9; sEH inhibitor: 15.0; Cav32 inh: -5.81*; sEH act: -13.1; NFkB transloc inh: -4.8; HUVEC tox IL1B: 11.0

How did CCOC(=O)c1ccc(Oc2nc(NC(C)(C)C)nc(N(C)C)n2)cc1 do in these assays?
IL1B NFkB pot: 17.5; sEH inhibitor: -11.7; Cav32 inh: -7.11*; sEH act: 13.2; NFkB transloc inh: -17.5; HUVEC tox IL1B: 4.1

Results for CCc1ccc(C2CC(c3ccccc3)n3ncnc3N2)cc1 (centres undefined) ?
IL1B NFkB pot: 41.7*; sEH inhibitor: -2.5; Cav32 inh: -1.5; sEH act: 1.5; NFkB transloc inh: -41.7; HUVEC tox IL1B: 9.4

What do the screens show for `COC(=O)C1=C(N)c2ccccc2C1(C#N)c1ccccc1` (centres undefined)?
sEH inhibitor: -15.1; Cav32 inh: -9.02*; sEH act: 11.9

What do the screens show for `O=C(Nc1ccn(Cc2ccccc2F)n1)c1ccc(COc2ccc(Br)cc2)cc1`?
IL1B NFkB pot: 6.7; sEH inhibitor: 6.5; Cav32 inh: -4.61*; sEH act: -5.8; NFkB transloc inh: -6.7; HUVEC tox IL1B: -54.8

How did Cc1oc(-c2ccccc2)nc1CS(=O)CC(=O)N1CCc2ccccc2C1 (centres undefined) do in these assays?
Cav32 inh: 0.342

What do the screens show for `O=C(NC1CCCC1)c1ccc(CN2CCOCC2)cc1`?
IL1B NFkB pot: 25.1; sEH inhibitor: 5.8; Cav32 inh: 0.0538; sEH act: -9.8; NFkB transloc inh: -25.1; HUVEC tox IL1B: -11.0

What do the screens show for `Cc1cc(C(=O)CSc2nc3ccccc3o2)c(C)n1CC1CCCO1` (centres undefined)?
IL1B NFkB pot: 5.0; sEH inhibitor: 4.9; Cav32 inh: -0.578; sEH act: -3.6; NFkB transloc inh: -5.0; HUVEC tox IL1B: -18.8

How did COC(=O)c1c(C)oc2ccc(NS(=O)(=O)c3cccs3)cc12 do in these assays?
IL1B NFkB pot: -7.6; sEH inhibitor: -2.2; Cav32 inh: -4.85*; sEH act: 4.7; NFkB transloc inh: 7.6; HUVEC tox IL1B: -23.3

What do the screens show for `O=[N+]([O-])c1ccc(C2CCCC/C2=N/OCc2ccc(F)cc2)c([N+](=O)[O-])c1` (centres undefined)?
IL1B NFkB pot: -6.1; sEH inhibitor: 7.6; Cav32 inh: -5.37*; sEH act: -8.7; NFkB transloc inh: 6.1; HUVEC tox IL1B: 11.4

Results for Cc1sc2nc(SCC(=O)c3cc(C)n(CC4CCCO4)c3C)n(C(C)C)c(=O)c2c1C (centres undefined) ?
Cav32 inh: -4.09*

How did C[C@@H](NCCc1ccc(O)cc1)[C@@H](O)c1ccc(O)cc1 do in these assays?
Cav32 inh: 0.228
